Experimental data from the supplement of paper PMC7801607.

Key:
CHO = test: % viability of CHO cells (MTT); higher = less toxic; conditions: 48 h
Procedure, shortened: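 CHO cells seeded at 10^6 cells/well were exposed to compound at 2 or 20 µM for 48 h. Survival, as percent of untreated cells, was measured with the colorimetric tetrazolium (MTT) assay.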

HepG2-A16-CD81 = test: % inhibition of HepG2 viability (CellTiter-Glo); higher = more toxic; conditions: 5 µM;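 also: HepG2-A16-CD81 hepatoma cells plated as in the liver-stage assay but without sporozoites, with DMSO wells as negative and 25 µM puromycin as positive control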
[1] = test system: Plasmodium falciparum NF54 stage IV/V gametocytes; test: % inhibition of gametocyte viability (PrestoBlue); higher = more inhibition; conditions: 48 h
Procedure, shortened: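 Compound was tested at 1 or 5 µM against Stage IV/V NF54 gametocytes plated at 100 µL/well (2% gametocytaemia, 5% haematocrit). After 48 h of stationary, hypoxic incubation at 37 °C, 10 µL PrestoBlue was added for 2 h before reading 612 nm fluorescence from 70 µL of transferred supernatant. Gametocyte viability inhibition, as a percentage, was scaled against vehicle and kill controls from a single run.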

[2] = test system: Plasmodium falciparum NF54 asexual blood stage; test: % inhibition of asexual blood stage proliferation (pLDH); higher = more inhibition; conditions: 72 h
Procedure, shortened: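 In 96-well plates, compound at 2 or 20 µM was added to Plasmodium falciparum NF54 ring-stage cultures (1% haematocrit, 2% parasitaemia). Plates were incubated for 72 h at 37 °C in 4% CO2, 3% O2 and 93% N2, and survival was then read at 620 nm using the parasite lactate dehydrogenase assay. Inhibition of asexual proliferation, expressed as a percentage, was normalised to controls.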

[3] = test system: Plasmodium falciparum NF54 stage IV/V gametocytes; test: % inhibition of gametocyte viability (ATP bioluminescence); higher = more inhibition; conditions: 24 h
Procedure, shortened: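 Density gradients were used to enrich stage IV/V NF54 gametocytes, which were then seeded into 96-well plates at 30,000 per well with compound at 1 or 5 µM. The plates were incubated at 37 °C for 24 h, and ATP was measured with the Promega BacTiter Glo bioluminescence system. Percent inhibition of gametocyte viability was normalised to the plate controls from a single run.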

[4] = test system: Plasmodium falciparum NF54 stage IV/V gametocytes; test: % inhibition of gametocyte viability (luciferase reporter); higher = more inhibition; conditions: 48 h
Procedure, shortened: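 Stage IV/V gametocytes of the NF54-Pfs16-GFP-Luc line (2% gametocytaemia, 2% haematocrit) were exposed to compound at 1 or 5 µM. Incubation was 48 h at 37 °C, stationary and hypoxic. Luminescence was read on 30 µL lysate plus 30 µL Promega luciferin substrate on a GloMax-Multi+ reader with 10 s integration. Percent inhibition was normalised to DMSO and kill controls from a single run.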

SMILES | % viability of CHO cells (CHO; 2 µM) [%] | % viability of CHO cells (CHO; 20 µM) [%] | % inhibition of HepG2 viability (HepG2-A16-CD81) [%] | % inhibition of gametocyte viability ([1]; 1 µM) [%] | % inhibition of gametocyte viability ([1]; 5 µM) [%] | % inhibition of asexual blood stage proliferation ([2]; 2 µM) [%] | % inhibition of asexual blood stage proliferation ([2]; 20 µM) [%] | % inhibition of gametocyte viability ([3]; 1 µM) [%] | % inhibition of gametocyte viability ([3]; 5 µM) [%] | % inhibition of gametocyte viability ([4]; 1 µM) [%] | % inhibition of gametocyte viability ([4]; 5 µM) [%]
O=C(O)c1ccc(-n2nc(-c3ccccc3O)nc2-c2ccccc2O)cc1 | 85.7 | 106 | 3.21 | 8.04 | < 0 | -5.88 | -5.43 | < 0 | < 0 | < 0 | < 0
Cc1nc(-c2ccc(C3N(C)c4ccc(F)cc4C(=O)N3c3ccccc3)s2)cs1 (centres undefined) | 97.8 | 95.9 | 12.5 | < 0 | -0.427 | 15.3 | 72.5 | < 0 | < 0 | < 0 | < 0
O=[N+]([O-])/C(Br)=C/c1ccc(Br)o1 | 89.2 | 99.8 | -4.63 | 23.1 | 57 | 27.6 | 2.9 | 6.32 | 14.3 | 4.3 | 49.5
Nc1ccc(-c2nc3cc(C(F)(F)F)ccc3n2C23CC4CC(CC(C4)C2)C3)cc1 | 97.3 | 130 | -7.13 | 22.2 | 19.2 | 10.3 | 67.9 | < 0 | < 0 | < 0 | < 0
CC[C@H]1OC(=O)[C@H](C)[C@@H](O[C@H]2C[C@@](C)(OC)[C@@H](O)[C@H](C)O2)[C@H](C)[C@@H](O[C@@H]2O[C@H](C)C[C@H](N(C)C)[C@H]2O)[C@](C)(O)C[C@@H](C)C(=O)[C@H](C)[C@@H](O)[C@]1(C)O | 90.8 | 55.1 | 3.5 | 21 | 21 | -1.14 | 14.1 | < 0 | < 0 | < 0 | < 0
CN(O)C(=O)c1cc2c(CN3CCC[C@H]3C(N)=O)cn(Cc3ccc(F)cc3)c2cn1 | 96 | 119 | -5.55 | 31.6 | 30.7 | 16.8 | 52.7 | < 0 | < 0 | < 0 | < 0
O=c1cc(NCCCN[C@@H]2CCOc3c(Br)cc(Br)cc32)[nH]c2ccsc12 | 275 | 54.3 | 21.6 | 17.8 | 12.4 | 42.9 | 78.3 | < 0 | < 0 | < 0 | 11.8
NS(=O)(=O)c1ccc(NC(=O)NC(c2ccccc2)c2ccccc2)cc1 | 258 | 58.6 | 4.57 | < 0 | 7.57 | 3.15 | 82.5 | < 0 | < 0 | < 0 | < 0
NC(=O)c1ccccc1NC(=O)c1ccc(C(=O)Nc2ccccc2C(N)=O)cc1 | 87.5 | 120 | 0.348 | < 0 | < 0 | 5.85 | 13.6 | < 0 | < 0 | < 0 | 0.0831
Cc1cc(O)c2c(c1)C(=O)c1c(I)c(O)c(I)c(O)c1C2=O | 81.3 | 64.1 | 4.29 | < 0 | < 0 | 30.5 | 64.9 | < 0 | < 0 | < 0 | 6.19
CSc1ccc2c(c1)C(N1CCN(C)CC1)Cc1ccccc1S2 (centres undefined) | 90.7 | 137 | -7.96 | < 0 | < 0 | 26.2 | 73.7 | 20.9 | 44.2 | 1.22 | 4.12
CC(C)CCN1C(=O)C(C2=NS(=O)(=O)c3cc(NS(C)(=O)=O)ccc3N2)=C(O)[C@@H]2[C@H]3CC[C@H](C3)[C@@H]21 | 99.3 | 109 | 6.58 | 9.05 | 13.6 | 37.2 | 56.6 | < 0 | < 0 | 1.44 | 8.86
OC1O[C@H](CSc2ccc(F)cc2)[C@@H](O)[C@H]1O (some centres undefined) | 84.4 | -2.31 | -4.06 | < 0 | 18.7 | 91.2 | 90.9 | < 0 | < 0 | < 0 | 0.415
Clc1cccc(-c2nnc(-c3ccccc3)o2)c1 | 98.4 | 113 | -5.12 | < 0 | < 0 | 9.27 | 15.9 | < 0 | < 0 | < 0 | 30.2
O=C(NCc1cccc2ccccc12)c1cccs1 | 101 | 134 | 7.63 | 13.5 | 24.3 | -14.2 | -4.95 | < 0 | < 0 | < 0 | < 0
N#C/C(=C1/SC[C@H](c2ccc(Cl)cc2Cl)S1)n1ccnc1 | 113 | 118 | 10 | 11.8 | 16.4 | 48.7 | 22.8 | < 0 | < 0 | < 0 | 1.63
Nc1nc(O)ncc1F | 118 | 21.7 | 0.135 | 3.77 | < 0 | -11 | -2.89 | < 0 | < 0 | < 0 | < 0
Cc1cc(Nc2ccc(F)cc2)nc(SCc2nc3ccccc3[nH]2)n1 | 91.4 | 101 | 4.62 | 19 | 32.7 | -9.36 | -3.55 | 1.25 | 33.8 | < 0 | < 0
CC(C)c1ccc(COc2cccc(-c3cc(S(C)=O)c(C#N)c(=O)[nH]3)c2)cc1 (centres undefined) | 91 | 106 | 3.83 | < 0 | 28.5 | 18 | 56.2 | 51.9 | 82.8 | < 0 | < 0
CC(C)(C)c1ccc(Oc2ccc(N)cc2)cc1 | 130 | 58.8 | -4.14 | < 0 | 67 | -4.84 | 55.8 | < 0 | < 0 | 66.9 | 89.3

SMILES | % viability of CHO cells (CHO; 2 µM) [%] | % viability of CHO cells (CHO; 20 µM) [%] | % inhibition of HepG2 viability (HepG2-A16-CD81) [%] | % inhibition of gametocyte viability ([1]; 1 µM) [%] | % inhibition of gametocyte viability ([1]; 5 µM) [%] | % inhibition of asexual blood stage proliferation ([2]; 2 µM) [%] | % inhibition of asexual blood stage proliferation ([2]; 20 µM) [%] | % inhibition of gametocyte viability ([3]; 1 µM) [%] | % inhibition of gametocyte viability ([3]; 5 µM) [%] | % inhibition of gametocyte viability ([4]; 1 µM) [%] | % inhibition of gametocyte viability ([4]; 5 µM) [%]
Fc1ccc2c(/C=C/c3cccnc3)c[nH]c2c1 | 107 | 117 | 0.955 | < 0 | 6.61 | 4.51 | 61.2 | < 0 | < 0 | < 0 | < 0
Cc1ncc([N+](=O)[O-])n1CC(C)O (centres undefined) | 92.2 | 87.1 | 7.14 | 7.95 | 28.2 | 42.5 | 65.1 | 4.81 | < 0 | 8.84 | 10
CC(C)=CCC/C(C)=C/CNCCNC1C2CC3CC(C2)CC1C3 (centres undefined) | 93.3 | 65.4 | 17.1 | 51.3 | 89.7 | 11.7 | 93 | 78 | 90.8 | < 0 | 42.1
COc1c(NC(=O)[C@H]2CC[C@@H](COc3ccc([N+](=O)[O-])cc3)CC2)c(F)cc2c(=O)c(C(=O)O)cn(C3CC3)c12 | 104 | 102 | -1.96 | < 0 | 23 | 8.56 | 70 | 0.404 | < 0 | < 0 | 9
CCCCSc1nc(N)c2[nH]c(=O)c(=O)n(Cc3ccccc3)c2n1 | 114 | 55.2 | 4.02 | 1.71 | 21.9 | 14.9 | 14.6 | < 0 | < 0 | < 0 | < 0
CCN(CC)CCCC(C)Nc1ccnc2cc(Cl)ccc12 (centres undefined) | 95.9 | 76.9 | 8.97 | 16.9 | 6 | 85.8 | 99.8 | < 0 | < 0 | 29.7 | 5.51
c1ccc(Cn2c(-c3ccccn3)nc3ccccc32)cc1 | 75.8 | 117 | 1.97 | -0.335 | 3.56 | 5.52 | 19.5 | < 0 | < 0 | < 0 | 11.3
O=C(NC(=O)N1CCCc2ccccc21)c1cccc(Cl)c1 | 99.8 | 116 | 1.03 | < 0 | < 0 | -12.6 | 10.3 | < 0 | < 0 | < 0 | < 0
CCOC(=O)N1CCN(c2ccc(Cl)cc2)CC1 | 90.5 | 83.4 | -3.4 | 17.5 | < 0 | 6.16 | 24.1 | < 0 | < 0 | < 0 | 8.21
CCc1cc(Nc2cc(=O)n(CCN3CCN(C(=O)c4ccccc4)CC3)c(=O)[nH]2)ccc1C | 93.2 | 103 | -1.38 | < 0 | 23.7 | -6.84 | 61.3 | < 0 | < 0 | < 0 | 9.16
CCCC1(C2CC2)c2cc(Cl)ccc2NC(=O)N1C (centres undefined) | 60.2 | 59.9 | 1.91 | < 0 | 6.87 | 18 | 53.6 | < 0 | < 0 | 0.472 | < 0
O=C(N[C@H](Cc1cccc2ccccc12)C(=O)NCCc1c[nH]cn1)C1Cc2ccccc2C1 | 95.1 | 97.8 | 0.483 | 2.53 | 32.6 | 23 | 81.3 | 2.29 | 1.33 | < 0 | 2.07
c1ccc(-c2nnc3c4ccccc4c(N4CCNCC4)nn23)cc1 | 101 | 91.4 | 10.4 | 27.8 | 50.3 | 3.14 | 69.2 | < 0 | 0.889 | < 0 | 11.9
O=C(/C=C\n1cnc(-c2cc(C(F)(F)F)cc(C(F)(F)F)c2)n1)NNc1ccccn1 | 117 | 91.3 | 31.8 | 10.8 | < 0 | 13.9 | 40 | < 0 | < 0 | 13.4 | < 0
CC[C@@H](CO)NCCN[C@@H](CC)CO | 85 | 50.4 | -1.81 | < 0 | 25 | 42.9 | 37.6 | 0.155 | 0.768 | < 0 | < 0
COc1ccc(OCc2ccc(COc3c(Cl)cccc3Cl)cc2)c(Cl)c1 | 99.5 | 100 | -5.86 | < 0 | < 0 | 21.2 | 68.1 | 4.45 | < 0 | < 0 | < 0
O=C(O)c1sccc1S(=O)(=O)n1ccc2cc(Br)ccc21 | 93.4 | 97.8 | -1.44 | 12.3 | 30.7 | 49.8 | 84.9 | < 0 | < 0 | < 0 | < 0
Cc1ccc(NC(=O)c2cc(Cl)ccc2O)cc1 | 101 | -0.714 | 29.4 | < 0 | < 0 | 57.7 | 98.8 | < 0 | < 0 | 5.12 | 4.7
N=c1n(CCN2CCCCC2)c2ccccc2n1CC(O)COc1ccc(Cl)cc1Cl (centres undefined) | 82.7 | -3.8 | 5.14 | 38.8 | 66 | 76.8 | 85.7 | 85.7 | 88.1 | 40.7 | 97
